PubChem BioAssay AID1626 (SRMLSC, 2009)
Hit rate of the full screen: of about 220,000 compounds, about 2,000 (0.91%) were called active. Another 2% or so got no clear call; they are omitted. Only a sample is shown. Potency and affinity values are given separately. Unmarked numbers belong to inactive results. Rule as the data show it: inconclusive = inhibition above about 80% without an active follow-up result; inactive = below that; test concentration not stated here.

experiment: M. tuberculosis H37Rv growth inhibitors, H37Rv strain (AID 1626); settings: hits give high values, concentration not given here;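 also: bacteria incubated seven days before Alamar blue readout; 0% = bacteria only wells and 100% = bacteria with antibiotic wells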

| SMILES | inhibition [%] |
| --- | --- |
| CCOC(=O)c1c(CN2CCC(C)CC2)n(C)c2cc(Br)c(OC)cc12 | 11.6 |
| COc1ccccc1NS(=O)(=O)c1cc(C)ccc1C | -7.48 |
| CC(NC(=O)c1ccccc1F)c1nnc(SCc2nc3ccccc3c(=O)[nH]2)n1C (stereo unspecified) | -3.02 |
| Cc1c(-c2ccccc2)sc2nc[nH]c(=S)c12 | 89.6 |
| CNc1ncnc2sc(-c3ccccc3)cc12 | -0.065 |
| O=c1[nH]cnc2sc(-c3ccccc3)cc12 | 40 |
| Cc1sc2nc(Cc3ccccc3)[nH]c(=O)c2c1-c1ccccc1 | -4.69 |
| c1ccc2c(c1)NC1(CCCCCC1)n1c-2nc2ccccc21 | -3.46 |
| COc1ccc(CCn2c(-c3ccc(Cl)cc3)n[nH]c2=S)cc1OC | 1.97 |
| COc1ccc(C(=O)NCCc2nnc3ccc(SCC(=O)Nc4cc(C)on4)nn23)cc1 | 14.5 |
| COc1ccc(C(CC(=O)Nc2nccs2)n2cccc2)cc1 (stereo unspecified) | -4.49 |
| O=[N+]([O-])c1ccc(-n2nnnc2-c2ccccc2)cc1 | 1.98 |
| CCOC(=O)c1nnn(-c2ccc([N+](=O)[O-])cc2[N+](=O)[O-])c1C | -6.3 |
| Cc1ccc(-c2csc3nc(C)n(N)c(=O)c23)cc1 | 3.11 |
| COc1ccc(C(=O)COC(=O)CNC(=O)C2CCCCC2)c(OC)c1 | -2.99 |
| COc1ccc(O)c(C(=O)CC(=O)c2ccc(F)cc2)c1 | -1.1 |
| COc1ccc(O)c(C(=O)CC(=O)c2ccccc2)c1 | 0.06 |
| COc1ccccc1CCNC(=O)Cc1cccs1 | 4.99 |
| Cc1cccc(N(CC(N)=O)S(C)(=O)=O)c1C | 9.11 |
| Cc1ccc2nc(NC(=O)C(NS(=O)(=O)c3cccc4nsnc34)C(C)C)sc2c1 (stereo unspecified) | 11.5 |
| COc1ccc(NC(=S)NCc2ccco2)c(OC)c1 | -0.51 |
| CCOc1ccc(CCNC(=O)CSc2cc(=O)n(C)c3cc(Cl)ccc23)cc1OCC | -8.35 |
| COc1ccc(N/C=C\C(=O)c2ccc3c(c2)OCO3)cc1 | 77.1 |
| COc1ccc(C(=O)/C=C(\C)Nc2ccc3c(c2)OCO3)cc1 | 53.2 |

| SMILES | inhibition [%] |
| --- | --- |
| COc1ccc(OC)c(N/C(C)=C/C(=O)c2ccc(C)o2)c1 | -3.01 |
| CCOc1ccc(N/C(C)=C/C(=O)c2ccc3c(c2)OCCO3)cc1 | 77.8 |
| COC(=O)c1ccc(N/C=C\C(=O)c2ccc3c(c2)OCO3)cc1 | 17.8 |
| CC(=O)Nc1ccc(N/C=C/C(=O)c2ccc(C)o2)cc1 | 7.24 |
| COCCN(CCOC)C(=O)C1CCCN(S(=O)(=O)c2ccc(NC(=O)OC)cc2)C1 (stereo unspecified) | -2.59 |
| COc1cccc(Oc2coc3cc(OC(=O)N4CCOCC4)ccc3c2=O)c1 | -2.14 |
| CN(C)CCCN(C(=O)c1ccc(S(=O)(=O)N(C)C)cc1)c1nc2cc3c(cc2s1)OCO3 | -1.53 |
| CCOC(=O)c1ccccc1NC(=O)Cn1cnc2c(nnn2-c2ccc(C)cc2)c1=O | 1.13 |
| O=[N+]([O-])c1ccc(N2CCN(S(=O)(=O)c3ccccc3)CC2)cc1NCc1ccco1 | -1.65 |
| O=S(=O)(NCc1ccccc1)c1ccc(S(=O)(=O)N(Cc2ccccn2)C2CCCC2)cc1 | -1.41 |
| O=C1CC(/C=C/c2ccccc2)=Nc2ccccc2N1 | 2.15 |
| O=C1CC(/C=C/c2ccncc2)=Nc2ccccc2N1 | -0.28 |
| CCOc1cccc(-c2cc(-c3n[nH]c(=S)n3CC)c3ccccc3n2)c1 | 14.2 |
| COc1ccc(CNC(=O)COC(=O)C2CCN(S(=O)(=O)c3ccccc3C(F)(F)F)CC2)cc1 | 1.6 |
| CC1C(c2ccccc2)C(C#N)(C#N)C2(C#N)C(=O)NC1(N)C2C (stereo unspecified) | -0.87 |
| O=[N+]([O-])c1cc(Cl)ccc1Sc1cccc2cccnc12 | 28.5 |
| O=[N+]([O-])c1ccc(CSc2nc3ccccc3o2)cc1 | -1.9 |
| O=[N+]([O-])c1ccc(Sc2cccc3cccnc23)cc1 | 30.8 |
| O=[N+]([O-])c1ccc(Cl)cc1Sc1nc2ccccc2o1 | -9.56 |
| O=C(c1ccc(Cl)c(S(=O)(=O)N2CCCC2)c1)N1CCN(c2ccc(F)cc2)CC1 | 3.62 |
| COc1ccc(NC(=O)CSc2nc(NS(=O)(=O)c3ccccc3)cc(=O)[nH]2)cc1 | 3.87 |
| CC(Sc1ccccc1)C(=O)Nc1ccccc1C(=O)N1CCOCC1 (stereo unspecified) | -11.3 |
| CC(C)(C)c1cc(-c2ccccc2)no1 | 10.7 |
| COc1ccccc1C(=O)Nc1ccc(N2CCN(Cc3ccccc3)CC2)cc1 | 40.9 |

| SMILES | inhibition [%] |
| --- | --- |
| COc1ccc(C(=O)Nc2ccc(N3CCN(Cc4ccccc4)CC3)cc2)cc1 | 4.64 |
| O=C(NNc1ccc(-c2csnn2)cc1)c1cc(Cl)cc(Cl)c1 | 27.1 |
| CCCCC1=CC2=C(c3ccco3)C(=O)C(C)(OC(=O)c3ccc(OC)cc3)C(=O)C2=CN1CCCOC(C)C (stereo unspecified) | -5.76 |
| CC(=O)OC(C(=O)N1CCOCC1)c1c(F)cccc1F (stereo unspecified) | -0.03 |
| O=C(CNC(=O)c1ccc(-c2ccccc2)cc1)OCc1ccc(Br)cc1 | 6.21 |
| O=C(CCCNC(=O)/C(=C\c1ccc(F)cc1)NC(=O)c1ccccc1)OCc1ccccc1 | 1.82 |
| Cc1ccc(C(=O)N/C(=C\c2ccccc2)C(=O)OCc2ccccc2)cc1 | 12.7 |
| O=C(CCCNC(=O)/C(=C/c1ccc(Br)cc1)NC(=O)c1ccccc1)OCc1ccccc1 | 1.44 |
| COc1ccc(-c2cn3cc(C(F)(F)F)cc(Cl)c3n2)cc1 | 65.8 |
| CCCc1cc(C(N)=O)c(NC(C)=O)s1 | 2.59 |
| O=C(c1cc(-c2ccccc2)on1)N1CCc2ccccc2C1 | -6.16 |
| CCOc1ccc(C2c3c(oc4cc(C)c(C)cc4c3=O)C(=O)N2CCCN2CCOCC2)cc1 (stereo unspecified) | -8.64 |
| CCOC(=O)C1CCN(Cc2nnnn2CCc2ccccc2)CC1 | -3.91 |
| Nc1nc2nccc(-c3ccco3)n2n1 | -5.94 |
| CC(C)OC(=O)C(C)Nc1n[nH]c(=S)[nH]c1=O (stereo unspecified) | -1.15 |
| COc1ccc(OC)c(-n2c(-c3ccc(S(C)(=O)=O)cc3)cc(C=O)c2C)c1 | -4.11 |
| c1ccc(-c2c(-c3ccccc3)n(Cc3ccco3)c3ncnc(NCCCn4ccnc4)c23)cc1 | 25.2 |
| c1cncc(-c2nc(NCCCn3ccnc3)c3ccccc3n2)c1 | 1.38 |
| Cc1nc(NCCCn2ccnc2)c2oc3ccccc3c2n1 | 7.2 |
| c1ccc(-c2oc3ncnc(NCCCN4CCOCC4)c3c2-c2ccccc2)cc1 | -8.09 |
| Cc1nc(NCCCn2ccnc2)c2ccccc2n1 | -2.03 |
| CCc1nc(NCCCn2ccnc2)c2oc3ccccc3c2n1 | -11.5 |
| CCOC(=O)c1cnn(CCOC(=O)c2cccs2)c1NC(=O)c1cccs1 | 7.28 |
| COC(=O)c1ccc(CSc2nnc(Nc3ccc(C)cc3)s2)o1 | -4.05 |

| SMILES | inhibition [%] |
| --- | --- |
| Cc1c(Br)c([N+](=O)[O-])nn1CC(=O)c1ccccc1 | 0.16 |
| Cc1ccccc1CNC(=O)CCc1ccccc1 | -2.14 |
| CCc1ccc(Oc2ncnc(N)c2[N+](=O)[O-])cc1 | -1.27 |
| NC(=O)c1cc2n(n1)C(C(F)(F)F)CC(c1ccco1)N2 (stereo unspecified) | -17 |
| Cc1ccc2nc3c(nc2c1)-c1ccccc1C3=O | -8.47 |
| Cc1ccc2nc(-c3ccccc3)c(-c3ccccc3)nc2c1 | 1.48 |
| O=C(CN1CCN(S(=O)(=O)c2ccccc2)CC1)Nc1ccc2c(c1)OCO2 | -8.01 |
| Nc1ncccc1OCc1cccc(C(F)(F)F)c1 | 16.6 |
| COc1ccc2nc(C(F)(F)Cl)c(C#N)c(N)c2c1 | -0.68 |
| O=C(Cc1ccccc1)N/N=C/c1ccc2cccc(O)c2n1 | 22.8 |
| COc1ccc(C(=O)N/N=C/c2ccc3cccc(O)c3n2)cc1 | 64.5 |
| O=C(O)c1ccc(/C=C/c2ccc3cccc(O)c3n2)cc1 | 74.2 |
| O/N=C/c1ccc2cccc(O)c2n1 | 3.62 |
| COc1cc2c(cc1NC(=O)C(C)Sc1ccc(C)cc1)oc1ccccc12 (stereo unspecified) | 9.39 |
| CCOC(=O)CON1C(=O)C(=O)N(OCC(=O)OCC)[C@H]2CCCC[C@H]21 | 2.73 |
| COc1ccc(-c2[nH]ncc2CN2CCSCC2)c(OC)c1 | -1.11 |
| COc1ccc(-n2c(SCC(=O)Nc3ccccc3)nc3c(c2=O)SCC3)cc1 | 6.14 |
| CCCC(CCC)C(=O)Nc1ccncc1 | -10.4 |
| C=CCC(=O)OCCCCCCOc1ccc(C(=O)O)cc1 | -13.9 |
| CCCCCCOc1ccc(/C(N)=N/O)cc1 | 5.99 |
| CC1(C)Cc2c(c(=S)nc(-c3ccccc3)n2CCO)CO1 | 7.44 |
| O=C(O)Cc1sc(NCc2ccco2)nc1-c1ccccc1 | 8.81 |
| O=C(Nc1ccc(S(=O)(=O)Nc2nccs2)cc1)C1CC(=O)N(c2ccccc2)C1 (stereo unspecified) | -6.74 |
| COc1ccc(Br)cc1/C=N/NC(=O)c1ccco1 | -2.04 |
